Results on 13 compounds are retold here after PubChem BioAssay.

A number with no mark means an inactive call. Activity calls are given as the source filed them.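 The calls were made as follows, unless noted: active = compounds that lower viability of the colon cancer cells in the luminescence readout, with no numeric limit stated; inactive = the rest.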

Assay [1] is described as follows: stimulators of insulin release from INS-1E, primary screen, cell-based, 5 mM glucose, NPC library (AID 1117329;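 active = compound raises insulin release from rat beta cells at 5 mM glucose, no numeric limit stated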). The following applies: rat INS-1E insulin secretion, at 10 µM, hits give high values.
A short description of assay [2]: growth inhibition of GSK3B-pretreated HCT116 cells – cell-based, CellTiter-Glo, 0.2 to 20 µM (AID 1117336;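 active = compounds lowering colon cancer cell viability after pretreatment blocking the GSK3B kinase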). The following applies: HCT116 viability after GSK3B inhibitor, at 20 µM, hits give high values.
Assay [3] in a line: inhibition of endothelial tube formation, primary screen, imaging, VEGF stimulated, CD31 staining, tube area, NPC library (AID 1117340;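 active = compound that reduces growth-factor-driven endothelial tube area in a mixed cell culture, no cutoff stated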). The following applies: VEGF-stimulated ADSC/ECFC co-culture, at 10 µM, hits give high values.
Assay [4] can be described thus: GLP1 release stimulators, primary, NCI-H716, NPC library (AID 1117341;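 active = compound raises GLP1 secretion from the human gut endocrine cells, with no numeric limit stated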). The following applies: NCI-H716 cells, at 10 µM, hits give high values.
Assay [5] is described as follows: HCT116 colon cancer cell growth inhibition, primary screen, CellTiter-Glo luminescence, NPC library (AID 1117342;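 active = compounds that lower survival of HCT116 colon cancer cells in the luminescence readout, no numeric limit stated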). The following applies: at 20 µM (top of the series).
The nature of assay [6]: reduced SW480 viability measured with CellTiter-Glo, NPC library, primary (AID 1117343). The following applies: CellTiter-Glo luminescence; at 20 µM (top of the series).
Assay [7] in a line: NPC library primary testing for decreased DLD-1 cell viability via CellTiter-Glo (AID 1117346;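 active = compounds that lower survival of DLD-1 colon cancer cells in the luminescence readout, no cutoff given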). The following applies: DLD-1 viability, CellTiter-Glo luminescence; at 20 µM (top of the series). Background: ATP-based viability assays read luminescence as a measure of living cells.
For assay [8], the target named is 6-phosphogluconate dehydrogenase, decarboxylating (Homo sapiens) (UniProt P52209). The assay can be described thus: inhibition of human phosphogluconate dehydrogenase – biochemical, recombinant enzyme, NADPH absorbance, primary screen (AID 1159550;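 active = at least 20% inhibition of 6-phosphogluconate dehydrogenase activity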). The following applies: recombinant 6PGD, NADPH absorbance 341 nm; at 10 µM; hits give high values.
Chain of 6-phosphogluconate dehydrogenase, decarboxylating (Homo sapiens) (P52209 whole entry, looked up): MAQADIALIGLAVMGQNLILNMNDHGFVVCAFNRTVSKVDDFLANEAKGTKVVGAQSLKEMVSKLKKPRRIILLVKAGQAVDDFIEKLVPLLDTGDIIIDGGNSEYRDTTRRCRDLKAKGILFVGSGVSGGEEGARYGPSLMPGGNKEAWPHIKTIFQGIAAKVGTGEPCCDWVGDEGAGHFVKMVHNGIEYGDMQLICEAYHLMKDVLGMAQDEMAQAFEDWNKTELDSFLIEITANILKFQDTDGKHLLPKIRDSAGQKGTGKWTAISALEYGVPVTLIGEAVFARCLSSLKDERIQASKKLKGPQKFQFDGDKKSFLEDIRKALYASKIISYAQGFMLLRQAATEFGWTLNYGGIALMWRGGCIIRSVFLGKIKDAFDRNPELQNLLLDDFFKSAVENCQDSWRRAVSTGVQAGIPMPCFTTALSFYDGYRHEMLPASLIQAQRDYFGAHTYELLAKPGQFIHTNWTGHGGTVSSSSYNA

The term inhibition denotes the relative decrease from the control value, in per cent. Turning to `CC(=O)OCC1=C(C(=O)O)N2C(=O)[C@@H](NC(=O)Cc3cccs3)[C@H]2SC1`, in assay [1], the insulin secretion stimulation was 3.6%. Also, in assay [2], the viability decrease is 33.1%. Also, in assay [3], the tube area decrease was -3.9%. Moreover, the GLP1 secretion stimulation in assay [4] was 2.4%. Moreover, the inhibition of viability in assay [5] was 2.9%. The viability decrease (inhibition) was -15.1% in assay [6] and -1% in assay [7]. Besides, in assay [8], the inhibition is 4.29%.
Consider `COc1ccc2cc1Oc1ccc(cc1)C[C@H]1c3c(cc4c(c3Oc3cc5c(cc3OC)CCN(C)[C@@H]5C2)OCO4)CCN1C`, for which the insulin secretion stimulation in assay [1] is 5.5%. Also, the viability decrease in assay [2] is 98.1% (active). Also, the tube area decrease in assay [3] was 108% (active). The GLP1 secretion stimulation in assay [4] is 1.9%. For the same compound, the inhibition of viability in assay [5] is 102% (active). For the same compound, the viability decrease (inhibition) in assay [6] was 123% (active); in assay [7], 87.3% (active). In assay [8], the inhibition was -1.33%.
Turning to `CCCc1ncc(C[n+]2ccccc2C)c(N)n1`, the insulin secretion stimulation in assay [1] was 0.95%. For the same compound, the viability decrease in assay [2] is -5.4%. Further, the tube area decrease in assay [3] is 6.7%. Besides, in assay [4], the GLP1 secretion stimulation is 0.7%. In addition, the inhibition of viability in assay [5] was -12.5%. The viability decrease (inhibition) in assay [6] was -33.4%; in assay [7], -13.4%. The inhibition in assay [8] was -3.15%.
`CN1C(C(=O)Nc2ccccn2)=C(O)c2sccc2S1(=O)=O`: in assay [1], the insulin secretion stimulation was 1.6%. The viability decrease in assay [2] was -17.8%. The tube area decrease in assay [3] was 2.6%. The GLP1 secretion stimulation in assay [4] was 0.4%. Further, the inhibition of viability in assay [5] was 8.2%. In addition, the viability decrease (inhibition) in assay [6] was 13.4%; in assay [7], -0.2%. Besides, the inhibition in assay [8] is -2.82%.
Regarding `Cc1ccc(C(=O)C(C)CN2CCCCC2)cc1` (centres undefined), in assay [1], the insulin secretion stimulation was 0.3%. The viability decrease in assay [2] was -13.7%. In addition, in assay [3], the tube area decrease was -6.9%. Besides, the GLP1 secretion stimulation in assay [4] was 4.8%. Moreover, in assay [5], the inhibition of viability is 0.13%. The viability decrease (inhibition) is 2.3% in assay [6] and -3.8% in assay [7]. For the same compound, the inhibition in assay [8] is 7.71%.
Take `CNC1(C)C2CCC(C2)C1(C)C` (centres undefined): in assay [1], the insulin secretion stimulation was 3.5%. In assay [2], the viability decrease was -6%. Also, the tube area decrease in assay [3] was -1.8%. Also, the GLP1 secretion stimulation in assay [4] is 4.9%. In assay [5], the inhibition of viability is 15.7%. The viability decrease (inhibition) in assay [6] was 8.7%; in assay [7] it was 1.8%. Also, the inhibition in assay [8] was -9.67%.
As to `O=C1c2ccccc2C(=O)C1c1ccccc1`, the insulin secretion stimulation in assay [1] is -1.2%. Further, in assay [2], the viability decrease is -5.45%. Also, the tube area decrease in assay [3] is -11%. In addition, the GLP1 secretion stimulation in assay [4] is 2.1%. Further, the inhibition of viability in assay [5] is -1%. For the same compound, the figures for the viability decrease (inhibition) in assay [6] and in assay [7] were 1.3% and -4.85%, respectively. The inhibition in assay [8] is 8.94%.
Consider `CN(C)CCCN1c2ccccc2Sc2ccccc21`, for which, in assay [1], the insulin secretion stimulation was 14.5%. In assay [2], the viability decrease is -76.1%. For the same compound, the tube area decrease in assay [3] is 12.3%. For the same compound, in assay [4], the GLP1 secretion stimulation was 9.2%. For the same compound, the inhibition of viability in assay [5] was 39.3%. Further, the values for the viability decrease (inhibition) in assay [6] and in assay [7] were 95.8% (active) and 14.3%, respectively. Besides, the inhibition in assay [8] is 6.03%.
For the compound `O=C1C(=O)c2ccccc2C(O)=C1C1CCC(c2ccc(Cl)cc2)CC1` (centres undefined), in assay [1], the insulin secretion stimulation was 1.1%. In assay [2], the viability decrease is 96.3% (active). Besides, the tube area decrease in assay [3] is 69.9% (active). For the same compound, the GLP1 secretion stimulation in assay [4] was 1.4%. Also, the inhibition of viability in assay [5] was 97.1% (active). For the same compound, the viability decrease (inhibition) in assay [6] is 144% (active); in assay [7] it was 99% (active). Also, the inhibition in assay [8] is 5.16%.
Regarding `O=c1[nH]c(=O)n([C@H]2C[C@H](O)[C@@H](CO)O2)cc1F`, the insulin secretion stimulation in assay [1] is -1.2%. The viability decrease in assay [2] was 94.2% (active). In assay [3], the tube area decrease was 87.8% (active). Also, the GLP1 secretion stimulation in assay [4] is 2.8%. Besides, the inhibition of viability in assay [5] was 102% (active). The results for the viability decrease (inhibition) in assay [6] and in assay [7] were 93.2% (active) and 69.5% (active), respectively. Moreover, the inhibition in assay [8] was -7.05%.
Take `CN(C)CCCN1c2ccccc2Sc2ccc(C(F)(F)F)cc21`: the insulin secretion stimulation in assay [1] is 5.8%. In addition, the viability decrease in assay [2] is 68.5% (active). Also, the tube area decrease in assay [3] is 45.1% (active). The GLP1 secretion stimulation in assay [4] is 17.9%. In assay [5], the inhibition of viability was 88.7% (active). Moreover, the viability decrease (inhibition) was 137% (active) in assay [6] and 101% (active) in assay [7]. Moreover, the inhibition in assay [8] is 1.69%.
As to `Cc1cc(C(C)(C)C)cc(C)c1CC1=NCCN1`, the insulin secretion stimulation in assay [1] was 0.2%. The viability decrease in assay [2] is -61.3%. In addition, the tube area decrease in assay [3] was 5.9%. In addition, the GLP1 secretion stimulation in assay [4] was 4.3%. Also, the inhibition of viability in assay [5] was 18.3%. Also, the viability decrease (inhibition) in assay [6] is 2.6%; in assay [7] it was 14.6%. In assay [8], the inhibition is -1.59%.
Take `CC(C)(Sc1cc(C(C)(C)C)c(O)c(C(C)(C)C)c1)Sc1cc(C(C)(C)C)c(O)c(C(C)(C)C)c1`: the insulin secretion stimulation in assay [1] is 3.7%. In addition, the viability decrease in assay [2] was -20.3%. Moreover, the tube area decrease in assay [3] is -25%. In addition, the GLP1 secretion stimulation in assay [4] is 0.8%. In addition, in assay [5], the inhibition of viability is 1.57%. For the same compound, the viability decrease (inhibition) in assay [6] is 9.4%; in assay [7], 37.1%. The inhibition in assay [8] is 6.05%.
